Data reported in PubChem BioAssay.
Activity calls are given as the source filed them. No stated cut-off is given here; in the data, active means inhibition above about 33%; inactive means the rest.

Test: compounds suppressing VP16-driven luciferase signal – cell-based, luminescence, high throughput, counter-screen for LRH-1 inverse agonist project (AID 651615)
Conditions: Gal4-VP16 luciferase reporter cells, at 3.6 µM, stronger effect = higher value

**Q.** With `CCOC(=O)CC1CCCCN1C(=O)c1cc(COc2cccc3cnccc23)on1` (stereo not given) as the compound, how does the inhibition read?
**A.** 61.4% (active)

**Q.** With `O=C(OCC(=O)N1CCN(c2ccccc2)CC1)c1ccc2ccccc2n1` as the compound, how does the inhibition read?
**A.** 2.06% (inactive)

**Q.** Which inhibition does the source give for `Cc1no[n+]([O-])c1COc1ccc(/C=C2\NC(=S)NC2=O)cc1` here?
**A.** -19.4% (inactive)

**Q.** For `CS(=O)(=O)c1ccc(-c2cc(NC=O)c3ncc(-c4ccc(F)cc4)n3c2)cc1`, which inhibition is on record?
**A.** 1.21% (inactive)

**Q.** With `O=C(Cn1ncc(Cl)c(Cl)c1=O)Nc1ccc2c(c1)OCO2` as the compound, how does the inhibition read?
**A.** -13.7% (inactive)

**Q.** With `CCOc1ccc(NC(=O)Cn2cc(C(C)=O)c3ccccc32)cc1` as the compound, how does the inhibition read?
**A.** 41.9% (active)

**Q.** Which inhibition does the source give for `COc1ccccc1NC(=O)c1ccc(NC(=O)CSc2nnnn2C)cc1` here?
**A.** -1.96% (inactive)

**Q.** For `COc1ccc(C2=Nn3c(nnc3-c3ccccc3F)SC2)cc1OC1CCOC1` (stereo not given), which inhibition is on record?
**A.** -40.3% (inactive)

**Q.** Which inhibition does the source give for `COC(=O)c1ccc([C@H](NC(=O)c2ccco2)[C@]2(C)C[C@H]2C2CCCCC2)cc1` here?
**A.** 2.54% (inactive)

**Q.** With `CCCCNC(=O)COC(=O)c1c2c(nc3ccccc13)/C(=C/c1cccs1)CC2` as the compound, how does the inhibition read?
**A.** 37.3% (active)

**Q.** Which inhibition does the source give for `CC(=NNC(=S)N1CCN(c2ccccn2)CC1)c1nccs1` here?
**A.** 44.3% (active)

**Q.** For `CCCC(=O)N1CCN(c2ccc(NC(=O)c3ccc([N+](=O)[O-])o3)cc2)CC1`, which inhibition is on record?
**A.** -18.4% (inactive)

**Q.** For `Cn1c(CN2CCN(c3ccc(Cl)cc3)CC2)nc2ccccc21`, which inhibition is on record?
**A.** -6.14% (inactive)

**Q.** With `COc1ccc(Oc2ccc(NC(=O)c3ccccc3C)cc2)cc1` as the compound, how does the inhibition read?
**A.** -18.1% (inactive)

**Q.** Which inhibition does the source give for `Cc1cc(C)nc(SCC(=O)Nc2ccc(N3CCOCC3)c(Cl)c2)n1` here?
**A.** 35.7% (active)

**Q.** Which inhibition does the source give for `O=[N+]([O-])c1cc2ncccc2c2ncccc12` here?
**A.** -8.8% (inactive)

**Q.** With `Cc1cccc(NC(=O)CSc2nc3[nH]ncc3c(=O)[nH]2)c1C` as the compound, how does the inhibition read?
**A.** -4.74% (inactive)

**Q.** For `COc1ccc(CCNC(=O)CN2C(=O)NC3(CCCCC3)C2=O)cc1`, which inhibition is on record?
**A.** -6.08% (inactive)

**Q.** Which inhibition does the source give for `COc1cc(/C=N/n2nnnc2N)ccc1OCc1c(C)no[n+]1[O-]` here?
**A.** 10.5% (inactive)

**Q.** Which inhibition does the source give for `CC(=O)C1=C(c2ccc(Br)cc2)C(=O)c2ccccc2C1=O` here?
**A.** 92% (active)

**Q.** Which inhibition does the source give for `CCn1c2ccccc2c2cc(C3C(C#N)=C(N)Oc4n[nH]c(COC)c43)ccc21` (stereo not given) here?
**A.** 14.3% (inactive)

**Q.** With `COc1ccc(Br)cc1/C=C/C(=O)c1ccc(NC(C)=O)cc1` as the compound, how does the inhibition read?
**A.** 85.4% (active)

**Q.** For `COc1cc2c(cc1OC)-c1c(OC)c(OC)cc3ccnc(c13)C2=O`, which inhibition is on record?
**A.** 25.4% (inactive)

**Q.** For `COc1cc2nc(/C=C/c3cc(OC)c(OC)c(OC)c3)sc2cc1SC`, which inhibition is on record?
**A.** -2.8% (inactive)

**Q.** With `COc1cc(/C=N/Nc2snc(SC)c2C#N)ccc1O` as the compound, how does the inhibition read?
**A.** -90.8% (inactive)

**Q.** For `O=C(CCl)Nc1cccc2ncccc12`, which inhibition is on record?
**A.** -58.5% (inactive)

**Q.** Which inhibition does the source give for `CC1(C(=O)NCc2ccco2)Cc2c(-c3cccc(C(N)=O)c3)ccnc2O1` (stereo not given) here?
**A.** -9.28% (inactive)

**Q.** Which inhibition does the source give for `CNc1c2cccc(C)c2nc2c(C(=O)NCCN(C)C)cccc12` here?
**A.** 74.7% (active)

**Q.** For `COc1cc(NC(=O)CCl)ccc(=O)c1`, which inhibition is on record?
**A.** -57% (inactive)

**Q.** With `CCOc1ccc(CCNC(=O)COC(=O)c2ccc(OC)c(OC)c2OC)cc1OCC` as the compound, how does the inhibition read?
**A.** -6.44% (inactive)

**Q.** With `O=[N+]([O-])c1ccc(N2CCCCC2)cc1N1CCOCC1` as the compound, how does the inhibition read?
**A.** -5.18% (inactive)

**Q.** For `COc1ccc(/C=C2/C(=O)OCc3cc(OC)c(OC)cc32)cc1`, which inhibition is on record?
**A.** 23.4% (inactive)

**Q.** For `COc1cc2c(OC(C)=O)c3c(c(-c4ccc5c(c4)OCO5)c2cc1OC)C(=O)OC3`, which inhibition is on record?
**A.** 34.7% (active)

**Q.** For `COc1ccc(S(=O)(=O)Nc2ccc(CC#N)cc2)cc1`, which inhibition is on record?
**A.** -0.34% (inactive)

**Q.** Which inhibition does the source give for `Cc1cc(Br)ccc1NC(=O)CSc1nnc(CN2CCOCC2)n1C` here?
**A.** 0.09% (inactive)

**Q.** For `Cc1cc(C)nc(-n2nc(C)cc2Nc2ccccc2)n1`, which inhibition is on record?
**A.** 24% (inactive)

**Q.** For `CCn1nnnc1SCC(=O)N(C)C1CCS(=O)(=O)C1` (stereo not given), which inhibition is on record?
**A.** -0.7% (inactive)

**Q.** With `CC(C)n1c(SCC(=O)Nc2ccc(N3CCOCC3)cc2)nnc1-c1ccco1` as the compound, how does the inhibition read?
**A.** -2.66% (inactive)

**Q.** Which inhibition does the source give for `CC(=O)Nc1sc2c(c1-c1nc3ccccc3s1)CN(C(C)C)CC2` here?
**A.** 80.7% (active)

**Q.** For `COc1cccc(C(=O)COc2cccc(NC(=O)c3cccc([N+](=O)[O-])c3)c2)c1`, which inhibition is on record?
**A.** 2.28% (inactive)
